Common to all, as to experiment: NCI-60 one-dose screen, 48 h (100 = growth as untreated, 0 = no growth, -100 = all killed)
What all share (conditions): 10 µM

Assay [1] relates to DU-145 prostate.
For assay [2], the system named is K-562 leukemia.
For assay [3], the system named is MALME-3M melanoma.
Assay [4] concerns MDA-MB-231 breast.
The subject of assay [5] is RXF 393 renal.
The subject of assay [6] is SF-268 CNS.
The subject of assay [7] is SF-295 CNS.
In assay [8] the test system is SF-539 CNS.
In assay [9] the test system is UACC-257 melanoma.
For assay [10], the system named is M14 melanoma.
Assay [11] concerns HCT-15 colon.
In assay [12] the test system is HT29 colon.
The subject of assay [13] is SNB-75 CNS.
In assay [14] the test system is SNB-19 CNS.
In assay [15] the test system is U251 CNS.
The test system of assay [16] is PC-3 prostate.
The test system of assay [17] is SK-MEL-5 melanoma.
The test system of assay [18] is UACC-62 melanoma.
For assay [19], the system named is LOX IMVI melanoma.
The test system of assay [20] is SK-MEL-28 melanoma.

About 83,000 compounds went through this panel and 20% of them were active in at least one assay; those are over-represented in the sample as a whole.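 Activity criterion: percent growth below 10, measured after cells in 96-well plates were exposed to a single compound concentration for 48 hours.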 A number with no mark means an inactive call. Activity calls are given as the source filed them.

Consider `O=S(=O)(Oc1ccc(-c2ccc3sccc3c2)cc1)c1ccccc1`, for which the growth was 107% in assay [1]; 89.6% in assay [2]; 105% in [3]; 97.3% in assay [4]; 97.1% in assay [5]; 105% in assay [6]. For the same compound, the growth in [7] is 93.9%; in assay [8], 108%; in assay [9] it was 104%; in assay [10] it was 114%; in assay [11] it was 89.8%; in assay [12], 88.9%. The growth in assay [13] was 120%; in [14], 96.8%; in [15], 108%; in assay [16], 91%; in assay [17] it was 94.4%; in [18], 74.9%. The growth in assay [19] is 101%; in [20], 97.9%.
With `CCOC(=O)c1cocc1C(=O)O`, the growth in assay [1] was 113%; in assay [2], 92.6%; in assay [3], 106%; in assay [4], 118%; in [5], 114%; in [6] it was 108%. Also, the growth in assay [7] is 101%; in assay [8], 107%; in [9], 103%; in [10] it was 103%; in assay [11], 103%; in assay [12], 110%. The growth is 83.3% in [13]; 107% in [14]; 103% in assay [15]; 112% in assay [16]; 104% in assay [17]; 116% in assay [18]. The growth is 103% in [19] and 104% in assay [20].
Turning to `CCOC(=O)c1cc(C(=O)c2cc(OC)cc(OC)c2)n2ncc3ccccc3c12`, the growth in assay [1] was 46.4%; in [2], 5.75% (active); in assay [3], 41.9%; in assay [4], 42.9%; in [5], 29.1%; in assay [6], 46.9%. In addition, the growth in assay [7] is 8.71% (active); in assay [8], 11.5%; in assay [9], 49%; in assay [10], 15.7%; in assay [11] it was 29.8%; in assay [12], 2.01% (active). Moreover, the growth in [13] is -10% (active); in assay [14], 46.8%; in [15], -13.4% (active); in [16], 31.7%; in assay [17], 18.7%; in assay [18] it was 41.7%. Moreover, the growth in assay [19] is 9.99% (active); in assay [20] it was 63%.
Take `CC[C@@H](C(=O)[C@@H](C)[C@@H](O)[C@H](C)[C@@H]1O[C@@H]([C@@H](CC)C(=O)N(CC)CC)CC[C@@H]1C)C1O[C@]2(C=CC(=O)[C@]3(CC[C@@](C)([C@H]4CC[C@](O)(CC)[C@H](C)O4)O3)O2)[C@H](C)C[C@@H]1C` (stereo not given in full): the growth is 68.5% in assay [1]; 19.3% in assay [2]; -27.3% (active) in [3]; 25.8% in assay [4]; 28.2% in assay [5]; 46.4% in assay [6]. The growth in [7] is 4.86% (active); in [8] it was 44.8%; in assay [9], 19.8%; in [10], 13.6%; in [11] it was 11%; in [12], 13.1%. Also, the growth in [13] was 30.2%; in [14] it was 23.4%; in assay [15] it was 6.72% (active); in [16] it was 7.83% (active); in [17] it was -42.9% (active); in assay [18] it was 13%. The figures for the growth in assay [19] and in assay [20] were 34.3% and 19.5%, respectively.
`CC[C@@H](C(=O)[C@@H](C)[C@@H](O)[C@H](C)[C@@H]1O[C@@H]([C@@H](CC)C(=O)O)CC[C@@H]1C)C1O[C@]2(C=CC(=O)[C@]3(CC[C@@](C)([C@H]4CC[C@](O)(CC)[C@H](C)O4)O3)O2)[C@H](C)C[C@@H]1C` (stereo not given in full): the growth in [1] was 48%; in [2], 13.8%; in assay [3], -64.8% (active); in [4] it was 30.3%; in assay [5], 25.8%; in assay [6], 50.6%. The growth in assay [7] was 4.02% (active); in assay [8], 16.2%; in assay [9], 42.9%; in assay [10] it was 9.56% (active); in assay [11], 23.8%; in assay [12], 30.5%. Besides, the growth in [13] was 19.2%; in [14], 11.6%; in assay [15], 24%; in [16], 27.4%; in [17] it was -91.7% (active); in [18], -32.5% (active). The values for the growth in assay [19] and in [20] were 35.4% and -81.2% (active), respectively.
On to `CCN(CC)CCNc1ccc(C)c2sc3cc(Cl)ccc3c(=O)c12`, for which the growth was 43.5% in assay [1]; -51% (active) in assay [2]; -26.4% (active) in [3]; -15.9% (active) in assay [4]; 12.9% in assay [5]; 47% in [6]. In addition, the growth in assay [7] is 70%; in assay [8] it was 66.3%; in [9], -28.2% (active); in assay [10] it was -64.9% (active); in [11] it was 26.6%; in assay [12] it was -25% (active). In addition, the growth in assay [13] was 59.8%; in assay [14] it was 47%; in assay [15], 16.5%; in assay [16] it was 34.9%; in assay [17], 14.1%; in [18] it was -67% (active). For the same compound, the figures for the growth in [19] and in [20] were -84.5% (active) and -59.3% (active), respectively.
Regarding `CNS(=O)(=O)Oc1ccc(-c2sc3cc(OS(=O)(=O)NC)ccc3c2C(=O)c2ccc(OCCN3CCCCC3)cc2)cc1`, the growth is 98.2% in assay [1]; 9.88% (active) in [2]; 57.7% in assay [3]; 79.1% in assay [4]; 38.8% in assay [5]; 87.9% in assay [6]. Further, the growth in assay [7] was 89.3%; in [8] it was 65%; in [9] it was 70%; in assay [10], 65.7%; in assay [11], 35.2%; in [12], 31.1%. Also, the growth in assay [13] was 69.3%; in [14], 82.7%; in [15], 66.9%; in assay [16], 42.4%; in assay [17], 49.7%; in assay [18], 74.7%. Also, the growth was 32.8% in assay [19] and 79.2% in [20].
Take `Oc1ccc(/C=N/N=C2c3ccccc3-c3ccccc32)c(O)c1`: the growth is 90% in assay [1]; 64.8% in assay [2]; 105% in assay [3]; 48.3% in [4]; 49.6% in [5]; 83.1% in assay [6]. The growth in [7] was 101%; in assay [8], 89.1%; in assay [9] it was 84.7%; in assay [10] it was 74.4%; in assay [11] it was 46.4%; in [12], 97.5%. Also, the growth in [13] was 73.1%; in [14], 80.3%; in assay [15] it was 78.7%; in assay [16], 72.9%; in [17], 25.8%; in [18], 58.6%. Also, the figures for the growth in assay [19] and in assay [20] were 70.3% and 74.5%, respectively.

These data come from PubChem BioAssay (NCI).
